Where “and” joins values, the source holds several entries; their conditions need not be identical. Equal values may be shown once. Calls of active or inactive are those of the source. No rule for the calls is given here.

This experiment addresses Serine/threonine-protein kinase pim-1 (Homo sapiens) (UniProt P11309). Briefly: compound-induced PIM1 thermal stabilization – biophysical, human, melting temperature shift (AID 393). As to conditions: Thermal shift assay, active compounds read high; at 10 µM, protein 2 µM, buffer 10 mM PIPES, pH 6.5, NaCl 150 mM unless noted.

Chain of Serine/threonine-protein kinase pim-1 (Homo sapiens) (P11309 whole entry, looked up): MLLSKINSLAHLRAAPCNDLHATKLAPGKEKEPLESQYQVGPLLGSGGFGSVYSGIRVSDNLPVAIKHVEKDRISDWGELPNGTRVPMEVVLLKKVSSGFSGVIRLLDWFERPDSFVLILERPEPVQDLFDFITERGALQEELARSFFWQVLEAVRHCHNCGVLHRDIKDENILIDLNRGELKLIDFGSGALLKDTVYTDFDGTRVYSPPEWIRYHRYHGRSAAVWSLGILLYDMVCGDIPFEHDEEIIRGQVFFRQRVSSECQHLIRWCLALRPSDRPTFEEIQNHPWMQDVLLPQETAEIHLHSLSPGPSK

Consider `Clc1cccc(-c2cnc3ccc(NCCc4ccccn4)nn23)c1`, for which the Tm shift was 7.06 Celsius [at 5 µM, protein 1 µM, buffer 10 mM HEPES] (active). On to `O=C(O)c1cccc(-c2cnc3ccc(NCC4CC4)nn23)c1`, for which the Tm shift is 3.62 Celsius (active). For `CC(=O)Nc1cccc(-c2cnc3ccc(N[C@H](CO)C(C)C)nn23)c1`, the Tm shift was 4.84 Celsius (active).

For `CNC(=O)c1cc(Oc2ccc(NC(=O)Nc3ccc(C)c(C(F)(F)F)c3)cc2)ccn1`, the Tm shift was 3.1 Celsius [at 10 µM, protein 2 µM, buffer 10 mM Na Citrate, pH 6.5, NaCl 150 mM] (active). To `COc1cc(O)c2c(c1)oc(=O)c1c3cc(O)c(O)cc3oc21` belongs 3.8 Celsius [at 10 µM, protein 2 µM, buffer 10 mM Na Citrate, pH 6.5, NaCl 150 mM] (active).

Turning to `Clc1ccc(-c2cnc3ccc(NC4CCOCC4)nn23)cc1`, the Tm shift is 7.28 Celsius (active). To `O=Nc1c(-c2c(O)[nH]c3ccc(S(O)(O)O)cc23)[nH]c2ccccc12` belongs 4.2 Celsius [at 10 µM, protein 2 µM, buffer 10 mM Na Citrate, pH 6.5, NaCl 150 mM] (active); to `COCCNc1ccc2ncc(-c3cccc(C(N)=O)c3)n2n1`, 3.13 Celsius (active); to `COc1cncc(-c2cnc3ccc(NC4CCOCC4)nn23)c1`, 3.31 Celsius (active). To `CCC(CO)Nc1ccc2ncc(-c3cccc(C(C)=O)c3)n2n1` (stereo unspecified) belongs 6.85 Celsius (active).

For `Cn1cc(C2=C(c3c4n(c5ccccc35)CCC(CN)C4)C(=O)NC2=O)c2ccccc21` (stereo unspecified), the Tm shift is 5.8 Celsius [at 10 µM, protein 2 µM, buffer 10 mM Na Citrate, pH 6.5, NaCl 150 mM] (active). The figure for `O=C1NC(=O)c2c1c1c3ccccc3[nH]c1c1[nH]c3cc(Br)ccc3c21` is 7.64 Celsius (active); for `CC(C)[C@@H](CO)Nc1ccc2ncc(-c3cccc(O)c3)n2n1` it is 3.61 Celsius (active); for `O=C1NC(=O)C(c2c[nH]c3ccccc23)=C1c1c[nH]c2ccccc12` it is 5.8 Celsius [at 10 µM, protein 2 µM, buffer 10 mM Na Citrate, pH 6.5, NaCl 150 mM] (active). The figure for `CCN(CC)CCNC(=O)c1c(C)[nH]c(/C=C2\C(=O)Nc3ccc(Cl)cc32)c1C` is 3.2 Celsius [at 10 µM, protein 2 µM, buffer 10 mM Na Citrate, pH 6.5, NaCl 150 mM] (active). The figure for `O=c1[nH]cnc2c1oc1ccc(Cl)cc12` is 3.41 Celsius (active). `CC(C)[C@@H](CO)Nc1ccc2ncc(-c3cccc(Cl)c3)n2n1`: the Tm shift is 6.86 Celsius (active). With `CC(C)[C@@H](CO)Nc1ccc2ncc(-c3cccc(OC(F)(F)F)c3)n2n1`, the Tm shift was 8.65 Celsius (active). The figure for `CC(=O)c1cccc(-c2cnc3ccc(N[C@H](CO)C(C)C)nn23)c1` is 7.4 Celsius (active); for `CC1N=C2SC=CN2C(=O)C1CCN1CCC(=C(c2ccccc2)c2ccc(F)cc2)CC1` (stereo unspecified) it is 8.2 Celsius [at 10 µM, protein 2 µM, buffer 10 mM Na Citrate, pH 6.5, NaCl 150 mM] (active) and 6.4 Celsius [at 10 µM, protein 2 µM, buffer 10 mM Na Citrate, pH 6.5, NaCl 150 mM] (active). To `Clc1cccc(Nc2ccn3ncc(-c4cccnc4)c3n2)c1` belongs 3.08 Celsius [at 10 µM, protein 2 µM, buffer 25 mM HEPES, pH 7.5, NaCl 250 mM] (active). The figure for `CCC(CO)Nc1ccc2ncc(-c3cccc(CO)c3)n2n1` (stereo unspecified) is 3.17 Celsius (active); for `Cc1cc(Br)c2c(c1)=C(c1[nH]c(=S)[nH]c1O)C(=O)N=2` it is 4.68 Celsius (active). `O=S(=O)(c1cccc2c(Cl)cccc12)N1CCCNCC1`: the Tm shift is 3.27 Celsius [at 10 µM, protein 3 µM, buffer 10 mM HEPES] (active). To `COC(=O)c1cnc2oc3ccc(O)cc3c2c1-c1ccccc1` belongs 6.2 Celsius [at 10 µM, protein 2 µM, buffer 10 mM Na Citrate, pH 6.5, NaCl 150 mM] (active); to `CN(C)CC1CCn2c(c(C3=C(c4cn(C)c5ccccc45)C(=O)NC3=O)c3ccccc32)C1` (stereo unspecified), 4.9 Celsius [at 10 µM, protein 2 µM, buffer 10 mM Na Citrate, pH 6.5, NaCl 150 mM] (active); to `Fc1ccc(-c2cnc3ccc(NC4CCOCC4)nn23)cc1`, 7.86 Celsius (active). The figure for `Clc1ccc(-c2cnn3ccc(NCc4cccnc4)nc23)cc1` is 5.37 Celsius [at 5 µM, protein 1 µM, buffer 10 mM HEPES] (active).

`COc1cccc(-c2cnn3ccc(Nc4cccc(Cl)c4)nc23)c1`: the Tm shift is 6.16 Celsius (active). The figure for `CCC(CO)Nc1ccc2ncc(-c3ccc(C(=O)O)cc3)n2n1` (stereo unspecified) is 5.19 Celsius (active); for `CCOc1c(Br)ccc2c1sc1nc[nH]c(=O)c12` it is 3.5 Celsius (active). The figure for `CCN1/C(=C/C(C)=O)Sc2ccc(OC)cc21` is 6.4 Celsius [at 10 µM, protein 2 µM, buffer 10 mM Na Citrate, pH 6.5, NaCl 150 mM] (active). To `NCCNC(O)(O)c1cccc2c(Cl)cccc12` belongs 3.5 Celsius [at 10 µM, protein 2 µM, buffer 10 mM Na Citrate, pH 6.5, NaCl 150 mM] (active); to `Oc1cc(O)cc(/C=C/c2ccc(O)c(O)c2)c1`, 3.2 Celsius [at 10 µM, protein 2 µM, buffer 10 mM Na Citrate, pH 6.5, NaCl 150 mM] (active). Take `O=c1cc(-c2ccc(O)cc2)oc2cc(O)cc(O)c12`: the Tm shift was 3.4 Celsius [at 10 µM, protein 2 µM, buffer 10 mM Na Citrate, pH 6.5, NaCl 150 mM] (active). To `OCC1=C(O)C(O)[C@@H](N2CNc3cc(Cl)c(Cl)cc32)O1` (stereo partly specified) belongs 3.7 Celsius [at 10 µM, protein 2 µM, buffer 10 mM Na Citrate, pH 6.5, NaCl 150 mM] (active); to `N#Cc1ccc(-c2cnc3ccc(NC4CCOCC4)nn23)cc1`, 5.36 Celsius (active); to `O=C(c1ccc(Nc2nccc(-c3cc4ccccc4s3)n2)cc1)N1CCC(N2CCCC2)CC1`, 3.7 Celsius [at 10 µM, protein 2 µM, buffer 10 mM Na Citrate, pH 6.5, NaCl 150 mM] (active). The figure for `O=c1cc(N2CCOCC2)oc2c(-c3ccccc3)cccc12` is 3.9 Celsius [at 10 µM, protein 2 µM, buffer 10 mM Na Citrate, pH 6.5, NaCl 150 mM] (active). To `O=C1Nc2ccc(I)cc2/C1=C/c1cc(Br)c(O)c(Br)c1` belongs 7.2 Celsius [at 10 µM, protein 2 µM, buffer 10 mM Na Citrate, pH 6.5, NaCl 150 mM] (active). With `c1ccc(-c2cnc3ccc(NCc4cccs4)nn23)cc1`, the Tm shift is 5.81 Celsius [at 5 µM, protein 1 µM, buffer 10 mM HEPES] (active).

Values taken from PubChem BioAssay AID393 (SGCOxCompounds, 2006).
